Data: PubChem BioAssay (NCATS)
Where “and” joins values, the source holds several entries; their conditions need not be identical. Equal entries are not always repeated. Inconclusive results are not listed. The source holds several records for some structures; these can differ, active in one and inactive in another. Calls of active or inactive are those of the source. Unless noted, calls come from the whole dose curve; as a rule, active = well fitted curve in either direction with a large enough effect (not every such curve was filed as active); inconclusive = small, poorly fitted or top-dose-only effect, or another doubt; inactive = flat fitted curve, though single readings scatter.

System: not listed separately
Test: AP1 Signaling Pathway (AID 357); note: % is set by controls: 0 for no effect and ±100 for the full control effect
Conditions: ME-180 (cervical carcinoma) AP-1-bla reporter, EGF-induced, beta-lactamase ratio, 5 h; at 38 µM (top of the series) unless noted
How it was run: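 Titration-series screen for positive or negative modulators of EC50 EGF-induced signaling in ME-180 cells carrying an AP-1-driven beta-lactamase reporter. After 5 hours at 37 degrees Celsius, CCF4 460nm/530nm emission ratio gave %Activity; AC50 values derived.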

SMILES	activity change, negative = inhibition
Cc1cc2c(cc1Cl)N(C(=O)Nc1ccnc3ccccc13)CC2	-29.6% (inactive)
NC1(C(=O)O)CCCCC1	-0.957% (inactive)
C[N+](C)(C)CC=O	3.33% (inactive)
NC1(C(=O)O)CC1	11.9% (inactive)
CN(C)CCC(c1ccc(Br)cc1)c1ccccn1 (centres undefined)	14% [at 17.2 µM] (inactive)
N[C@@H](Cc1ccc(O)c(I)c1)C(=O)O	9.71% [at 17.2 µM] (inactive)
COc1cc(CNC(=O)CCCCCCC(C)C)ccc1O	-1.77% (inactive)
O=C(O)C1=CC(=C(c2ccc(O)c(C(=O)O)c2)c2ccc(O)c(C(=O)O)c2)C=CC1=O	-18.9% (inactive)
CCCOC(=O)c1c(-c2ccccc2)nc(CC)c(C(=O)SCC)c1CCC	2.66% (inactive)
CCCn1c(=O)c2[nH]c(-c3ccc(S(=O)(=O)O)cc3)nc2n(CCC)c1=O	7.54% (inactive)
CC(C)NCC(O)COc1ccc(CC(N)=O)cc1 (centres undefined)	5.57% [at 17.2 µM] (inactive)
O=C(O)C1CCNCC1	-3.06% (inactive)
CC(=O)NNC(=O)N1Cc2ccccc2Oc2ccc(Cl)cc21	-8.52% (inactive)
COc1ccccc1N1CCN(CCN(C(=O)c2ccc(F)cc2)c2ccccn2)CC1	1.26% (inactive)
N=C(N)c1ccccc1	10.4% (inactive)
NCCS(=O)O	7.28% (inactive)

SMILES	activity change, negative = inhibition
CCCCCCCCCCC/C=C\C(C)(C)/C=C\CCCC(=O)O	-13.8% (inactive)
N=C(N)c1ccc(OCCCCCOc2ccc(C(=N)N)cc2)cc1 (tested in a mixture with another compound)	5.08% (inactive)
O=C(O)C1=CCCNC1	-0.308% (inactive)
N[C@@H](Cc1c[nH]c2ccccc12)C(=O)O	4% (inactive)
CC1CNCCN1S(=O)(=O)c1cccc2cnccc12 (centres undefined)	2.59% [at 17.2 µM] (inactive)
CN1CCN(c2nc3cc(C(F)(F)F)ccc3n3cccc23)CC1	-17.4% (inactive)
Cc1ccc2c(c1)C(N1CCN(C)CC1)=Nc1cccnc1N2	22.6% (inactive)
NC(=O)CNCCC(c1ccccc1)c1ccccc1	-7.75% (inactive)
N=C(N)SCCN	3.17% (inactive)
NCCCCN=C(N)N	-8.22% (inactive)
c1ccc(CN2CCC3(CCCc4ccccc43)CC2)cc1	11.9% (inactive)
COc1ccccc1N1CCN(CCCCN2C(=O)c3ccccc3C2=O)CC1	-12.6% (inactive)
O=C(O)/C=C/c1ccc(O)c(O)c1	5.87% [at 17.2 µM] (inactive)
O=C(O)C1=CCCN(CCON=C(c2ccccc2)c2ccccc2)C1	5.02% (inactive)
O=C(OCCN1CCOCC1)C1(c2ccccc2)CCCCC1	-11.4% (inactive)

Target: Cytochrome P450 1A2 (Homo sapiens) (UniProt P05177)
Test: p450-cyp1a2 (AID 410; calls by dose curve; note: potency is the fitted concentration of half-maximal effect;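 for activity change, negative = inhibition: -100% = full effect of reference inhibitor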)
Conditions: recombinant CYP1A2, luciferin-ME demethylation, luminescence; series mostly up to 57 µM; activity change, negative = inhibition: at the top concentration
How it was run: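 Read-out is luminescence from luciferin produced by CYP1A2 demethylation of Luciferin-ME (100uM, at Km). Detection reagent stopped the 60 min NADPH-dependent reaction; signals were normalized to 57 uM furafylline.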

Sequence of Cytochrome P450 1A2 (Homo sapiens) (P05177 whole entry, looked up): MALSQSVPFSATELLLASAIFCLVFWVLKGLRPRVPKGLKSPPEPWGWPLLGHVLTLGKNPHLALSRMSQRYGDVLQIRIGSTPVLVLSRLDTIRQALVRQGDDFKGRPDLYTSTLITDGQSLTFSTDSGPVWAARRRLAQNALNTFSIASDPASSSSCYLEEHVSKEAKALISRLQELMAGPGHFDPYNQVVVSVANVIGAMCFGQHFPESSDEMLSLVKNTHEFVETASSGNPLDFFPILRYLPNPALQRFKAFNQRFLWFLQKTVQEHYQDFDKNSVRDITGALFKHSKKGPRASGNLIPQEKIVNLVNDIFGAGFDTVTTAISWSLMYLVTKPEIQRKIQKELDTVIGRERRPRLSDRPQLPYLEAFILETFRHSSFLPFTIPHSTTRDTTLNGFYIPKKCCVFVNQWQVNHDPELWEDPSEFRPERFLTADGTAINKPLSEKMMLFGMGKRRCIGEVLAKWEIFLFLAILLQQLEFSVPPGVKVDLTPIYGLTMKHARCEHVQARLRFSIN

SMILES	activity change, negative = inhibition	Potency
CC(=O)C(C)=O	0.6% (inactive)	–
O=C(O)C1=CC(=C(c2ccc(O)c(C(=O)O)c2)c2ccc(O)c(C(=O)O)c2)C=CC1=O	–	10 µM (active)
CCCOC(=O)c1c(-c2ccccc2)nc(CC)c(C(=O)SCC)c1CCC	–	10 µM (active)
CC(C)NC[C@H](O)COc1cccc2ccccc12	–	0.2 µM (active)
N=C(N)c1ccccc1	-7.5% (inactive)	–
NCCS(=O)O	–	inactive
CCCCCCCCCCC/C=C\C(C)(C)/C=C\CCCC(=O)O	–	39.8 µM (active)
O=C(O)C1=CCCNC1	–	inactive
CN1CCN(c2nc3cc(C(F)(F)F)ccc3n3cccc23)CC1	–	200 nM (active) and 39.8 nM (active)
NC(=O)CNCCC(c1ccccc1)c1ccccc1	-4.7% (inactive)	–
N=C(N)SCCN	–	inactive and 31.6 µM (active)
COc1ccccc1N1CCN(CCCCN2C(=O)c3ccccc3C2=O)CC1	–	inactive
O=C(OCCN1CCOCC1)C1(c2ccccc2)CCCCC1	–	31.6 µM (active)

System: not listed separately
Test: NFAT Signaling Pathway (AID 444);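 note: carbachol stimulus at about its EC50 of 1 µM final; % is set by controls: 0 for no effect and ±100 for the full control effect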
Conditions: Jurkat NFAT-bla M1, carbachol, beta-lactamase ratio, 5 h; at 38 µM (top of the series) unless noted
How it was run: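 Read-out: CCF4 FRET ratio (460 nm/530 nm) after 1 h RT dye loading, used for %activity and AC50 from titration series. Cells: Jurkat NFAT-β-lactamase/M1 line, treated with compound plus 1 uM carbachol for 5 h, 37 °C.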

SMILES	activity change, negative = inhibition
Cc1cc2c(cc1Cl)N(C(=O)Nc1ccnc3ccccc13)CC2	4.5% (inactive)
NC1(C(=O)O)CCCCC1	3% (inactive)
C[N+](C)(C)CC=O	-6.7% (inactive)
NC1(C(=O)O)CC1	-11.2% (inactive)
CC(=O)C(C)=O	3.23% (inactive)
CN(C)CCC(c1ccc(Br)cc1)c1ccccn1 (centres undefined)	-90.1% [at 17.2 µM] (active)
N[C@@H](Cc1ccc(O)c(I)c1)C(=O)O	-2.26% [at 17.2 µM] (inactive)
COc1cc(CNC(=O)CCCCCCC(C)C)ccc1O	7.5% (inactive)
CCCn1c(=O)c2[nH]c(-c3ccc(S(=O)(=O)O)cc3)nc2n(CCC)c1=O	13.8% (inactive)
O=C(O)C1CCNCC1	11.3% (inactive)
CC(=O)NNC(=O)N1Cc2ccccc2Oc2ccc(Cl)cc21	13.5% (inactive)
N[C@@H](Cc1c[nH]c2ccccc12)C(=O)O	-12.3% (inactive)
c1ccc(CN2CCC3(CCCc4ccccc43)CC2)cc1	-19.1% (inactive)
O=C(O)/C=C/c1ccc(O)c(O)c1	-10.8% [at 17.2 µM] (inactive)
O=C(O)C1=CCCN(CCON=C(c2ccccc2)c2ccccc2)C1	-1.26% (inactive)
